Compounds with a hit are over-represented: about 1.3% of the library has one in this group of screens.
TSHR antag – antagonists of human thyroid stimulating hormone receptor | P16473 | TSHR-expressing cells, TSH-stimulated cAMP HTRF, 2 h; hits give low values | activity change, negative = inhibition, % at 11.5 µM | AID 504810 | hit rate 0.2% among 330,000;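 active means activity change below a set negative limit, meaning inhibition stronger than a set level, cut at about -70% in these data; inconclusive means activity change between two set negative limits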
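Antagonism was scored as loss of TSH-driven cAMP in TSHR cells, stimulated with 4nM TSH (EC80) for 2 hours at 37 deg C and detected by homogeneous HTRF competition immunoassay.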
gsp antagonist – antagonizes gsp, the McCune-Albright syndrome mutation; gsp-mutant cells, cAMP HTRF, 30 min; Potency, µM (top dose mostly 76.9 µM), most hits filed as inhibitors; AID 624288; hit rate 0.4% among 340,000; calls by dose curve; cell line not stated here;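 further: intracellular cAMP measured with PDE inhibitor Ro 20-1724 present during compound exposure; nearly all actives have a fitted effect of over 65% in size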
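Cells, 2000/well, grown 16–24 h in DMEM 10% FBS with 0.5 mg/ml G418, then compounds plus […] (300 uM addition stock), 30 min at 37C. cAMP read by HTRF (cAMP-d2 and anti-cAMP antibody-K in lysis buffer) after 30 min RT.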
Akt phos inh – inhibitors of Akt phosphorylation; Neuro2A IGF-stimulated pAkt S473 HTRF, 20 min; hits give low values; activity change, % for hits at 50 µM; hit rate 0.32% among 360,000; AID 651550; in the data active means activity change below about -80%; inconclusive means mostly about -51% to -80%
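Single-point screen (50 µM final compound) in Neuro2A cells stimulated 20 min with 6 nM IGF at 37 deg C. After lysis, Ser473-phosphorylated Akt read by HTRF (ex 330 nm, em 615/665 nm) as the 665/615 ratio.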
RXFP1 agonist – activates the human relaxin receptor RXFP1 | hit rate 0.3% among 370,000 | Potency, µM (top dose mostly 57.5 µM), most hits filed as activators | HEK293T-RXFP1 cAMP TR-FRET, 30 min; response scale: percent of porcine relaxin response, buffer zero; active means well fitted activation curve with a large enough effect; inconclusive means small, poorly fitted or top-dose-only effect; further: nearly all actives have a fitted effect of over 60% in size
Target sequence (Q9HBX9 whole entry, looked up): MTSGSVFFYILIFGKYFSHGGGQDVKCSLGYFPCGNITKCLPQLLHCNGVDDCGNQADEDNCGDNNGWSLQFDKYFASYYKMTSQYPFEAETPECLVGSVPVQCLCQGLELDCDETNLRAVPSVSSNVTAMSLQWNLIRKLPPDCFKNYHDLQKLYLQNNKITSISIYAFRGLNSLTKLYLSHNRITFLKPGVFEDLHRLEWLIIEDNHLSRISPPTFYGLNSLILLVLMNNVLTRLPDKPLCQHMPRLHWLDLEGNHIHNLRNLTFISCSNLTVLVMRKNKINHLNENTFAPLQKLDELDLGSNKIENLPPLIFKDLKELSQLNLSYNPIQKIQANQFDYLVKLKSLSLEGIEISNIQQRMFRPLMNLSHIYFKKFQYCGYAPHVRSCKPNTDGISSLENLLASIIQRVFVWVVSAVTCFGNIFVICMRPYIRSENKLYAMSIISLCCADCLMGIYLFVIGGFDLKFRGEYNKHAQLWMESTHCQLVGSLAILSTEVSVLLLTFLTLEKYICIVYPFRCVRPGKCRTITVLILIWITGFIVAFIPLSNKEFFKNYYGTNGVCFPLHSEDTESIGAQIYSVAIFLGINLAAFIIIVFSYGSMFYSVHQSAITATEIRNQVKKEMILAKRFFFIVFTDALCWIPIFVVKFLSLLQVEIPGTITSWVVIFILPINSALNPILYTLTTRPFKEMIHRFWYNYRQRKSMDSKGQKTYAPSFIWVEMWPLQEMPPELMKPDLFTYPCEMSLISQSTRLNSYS
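HEK293 cells stably expressing RXFP1, treated 30 min at 37C with compounds plus PDE4 inhibitor Ro 20174; cAMP measured by HTRF TR-FRET. Normalized to buffer and 29 nM porcine relaxin; EC50 by Hill fit.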
gsp ag – agonists of gsp mutant (McCune-Albright syndrome); Potency, µM (highest dose often 76.9 µM), usual class: activators; gsp mutant cells, cAMP HTRF, 30 min; AID 624287; hit rate 0.13% among 340,000; active means well fitted activation curve with a large enough effect; inconclusive means small, poorly fitted or top-dose-only effect, or another doubt; inactive means no such curve, though single readings can be large or run the other way; cell line not stated here;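 further: phosphodiesterase inhibitor Ro 20-1724 added with compounds to block cAMP breakdown; nearly all actives have a fitted effect of over 60% in size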
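Cells stably selected in G418 were plated at 2000/well, grown 16-24 hr, then given compounds in DMSO with the PDE inhibitor […] (300 uM solution added) for 30 min at 37C; cAMP was read by HTRF.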
RXFP1 antag – blocks the human relaxin receptor RXFP1 | activity change, negative = inhibition, % at 57.5 µM | hit rate 0.59% among 350,000 | HEK293-RXFP1, relaxin-stimulated cAMP HTRF, 30 min; hits give low values;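 active means activity change of -60% or lower, but not beyond a set lower limit; inconclusive means change between -60% and -40%, or beyond the set limit; inactive means change above -40%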
Hits are given with their value; 0 = inactive; ? = inconclusive; - = not tested or not shown; ! = not confirmed by another sample; [ ] = remark or other dose.

SMILES	TSHR antag	gsp antagonist	Akt phos inh	RXFP1 agonist	gsp ag	RXFP1 antag
Cc1ccc(OCc2cc(C(=O)NC3CCCCC3)no2)cn1	-109	0	0	0	0	0
CCOC(=O)c1ccc(Oc2nc(N(C)C)nc(N3CCOCC3)n2)cc1	0	50µM	0	0	0	0
COc1ccc(C(=O)O)cc1NC(=S)NC(=O)C(c1ccccc1)c1ccccc1	0	0	0	0	0	-116
COc1ccc(OC(=O)N(C)C[C@H]2OCc3cn(nn3)CCCC(=O)N([C@H](C)CO)C[C@@H]2C)cc1	-	-	0	-	0	0
CCN1C(=O)CC(N2CCC(Nc3ccc(OC)cc3)CC2)C1=O (stereo unspecified)	0	0[15.4 µM]	-106%	0	0	0
CSc1ccc(Cl)c(C(=O)OCC(=O)N2CCN(c3ccccc3)CC2)c1	0	0	0	0	?	0
Cc1ccc(NC(=O)/C(=C\c2ccc([N+](=O)[O-])cc2)NC(=O)c2ccccc2)cc1	0	0	0	0	0	0
O=C(NCC1CCCCC1)c1ccc(Br)o1	0	0	0	0	?	0
CCOC(=O)c1sc(=NC(=O)c2ccc(C)cc2)n(C)c1C	0	0	0	0	0[15.4 µM]	0
CCOC(=O)Cc1c(C)c2c(C)[nH]nc2oc1=O	0	0	0	0	0	0
CCCN1C(=O)c2ccc(C(=O)Nc3nccs3)cc2C1=O	0	0	-110.5%	0	0	0
Cc1ccc(OCCSc2nnc(-c3cccs3)n2C)cc1	0	0	0	0	0	0
Cn1c(N=Nc2ccc(N3CCOCC3)cc2)[n+](C)c2ccccc21	?	?	0	0	0[15.4 µM]	-107
Cc1cc(NC(=O)CSc2nnc(-c3ccc4c(c3)OCCO4)o2)no1	0	0	-80.5%	0	?	0
Cc1cc(C(=O)COC(=O)c2ccc(NC(=O)CC#N)cc2)c(C)n1-c1ccc(OC(F)F)cc1	0	0	0	-	0	-62
COc1ccc(NC(=O)c2nc[nH]c2C(=O)N[C@@H](C)C(=O)OC(C)(C)C)cc1	0	0	0	0	13µM	-
COc1cccc(C=Nc2ccc(N3CCOCC3)cc2)c1O	0	0	0	0	0	0
Cc1nc(SCC(=O)N2CCN(C(=O)c3cccs3)CC2)c2c(C)c(C)sc2n1	0	0	0	0	?	-63.7
COc1ccccc1C1c2ccc3ccccc3c2Oc2ncn(CCCO)c(=N)c21 (stereo unspecified)	0	0	0	0	0	0
Nc1nc(SCC(=O)C23CC4CC(CC(C4)C2)C3)n[nH]1	-76	0	0	0	0	0
Brc1cc(Br)c2nc(-c3ccc(N4CCOCC4)cc3)ccc2c1	0	11µM	0	?	?	0
Cc1sc2ncn(CC(=O)NCc3ccccc3)c(=O)c2c1C	0	0	0	0	?	0
Cc1ccc(S(=O)(=O)N(C)C)cc1NC(=O)c1cc(-c2ccco2)nc2ccccc12	0	0	0	0	0	0
Cc1csc(Sc2nc3c(c(=O)[nH]c(=O)n3C)n2Cc2ccccc2Cl)n1	0	40µM	0	0	0	0
CCN(C(=O)c1cn(-c2ccc(OC)cc2)c(=O)c2ccccc12)c1cccc(Cl)c1	-	-	-	0	-	0
SMILES	TSHR antag	gsp antagonist	Akt phos inh	RXFP1 agonist	gsp ag	RXFP1 antag
O=C(CCN1C(=O)c2ccccc2S1(=O)=O)N1CCN(c2ccccc2F)CC1	0	0	0	0	0[15.4 µM]	-112
CSC1=NC(NCCCO)c2c(sc3c2CC(C)(C)OC3)N1 (stereo unspecified)	0	0	-100.7%	0	0	0
Cc1ccc(S(=O)(=O)Nc2ccccc2N(C)S(=O)(=O)c2ccc(C)cc2)cc1	-75	0	0	0	-	-
Oc1ccccc1-c1nc(N2CCCC2)c2ccccc2n1	0	0	-145.1%	0	?	0
CCCSc1ncc(Cl)c(C(=O)Nc2ccc(S(=O)(=O)N(C)c3ccccc3)cc2)n1	-	-	-	0	-	0
Cc1nn(CC(=O)N2CCN(c3cccc(C(F)(F)F)c3)CC2)c(=O)c2cccn12	0	0	0	35.5µM!	?	0
COc1ccc([N+](=O)[O-])cc1NC(=O)C(C)OC(=O)c1cccnc1 (stereo unspecified)	0	0	0	0	?	0
CC(=O)C[C@H]1[C@H](O[C@H]2[C@H](OC(C)C(=O)N[C@@H](C)C(=O)N[C@H](CCC(=O)N[C@@H](CCCCN)C(=O)N[C@H](C)C(=O)O)C(N)=O)[C@@H](NC(=O)O)C(O)O[C@@H]2CO)O[C@H](CO)[C@@H](O)[C@@H]1O (stereo partly specified)	-	-	-	-	-	0
COc1ccc(-n2c(=O)c3ccccc3n(CC(=O)NC3CCCC3)c2=O)cc1	0	0	-105%	0	0	0
CCOC(=O)N1CCN(C(=O)c2cc3c(s2)-c2ccccc2OC3)CC1	0	0	0	?	0	-
CN(C)S(=O)(=O)c1cccc(NC(=O)c2ccc(COc3ccccc3)cc2)c1	0	32µM	0	0	0	0
O=C(O)c1ccccc1NCCc1ccccc1	-	-	-	-	-	0
CCN(CC)CCNC(=O)c1c(C)n(-c2ccccc2)c2cc(Br)c(OC)cc12	0	0	0	0	0	-78
COc1ccc(CCNc2oc(COc3ccc(Cl)cc3)nc2C#N)cc1OC	-	-	-	0	-	-64
COCOCCn1cc(CN2CCS(=O)(=O)N(Cc3ccc(-c4ccc(Cl)c(Cl)c4)cc3)C(C(C)C)C2=O)nn1 (stereo unspecified)	-	-	0	-	0	0
COc1ccccc1S(=O)(=O)Cc1ccc(C(=O)N2CCN(c3ccccc3)CC2)o1	0	?	-124%	0	0	0
CCOc1ccc(NCc2nc3ccccc3n2CCOc2ccccc2)cc1	0	0	0	0	0	0
Cc1cc2c(cc3c(SCc4ccccc4Cl)nnc(C)n32)o1	-	-	-	0	-	0
COc1ccccc1CN1CCNC(=O)C1CC(=O)N(C)Cc1nc(C)cs1 (stereo unspecified)	0	0	0	0	0[15.4 µM]	0
O=[N+]([O-])c1cccc(S(=O)(=O)Nc2ccc(S(=O)(=O)N3CCCC3)cc2)c1	-	0	0	-	0	0
CCCc1c(C(=O)N/N=C/c2ccoc2)nnn1-c1nonc1N	-	-	0	-	?	0
COc1cccc(OCc2ccc(Cn3nc(NC(=O)NCCc4ccc(OC)c(OC)c4)c4ccccc43)cc2)c1	-	-	0	-	-	-
O=C(N/N=C/c1ccc(O)c(O)c1O)/C(=C/c1ccc([N+](=O)[O-])cc1)NC(=O)c1ccccc1	0	0	0	0	0[15.4 µM]	-71
COc1ccc(CCCc2nnc(SCc3nc4ccccc4c(=O)[nH]3)n2C)c(C)c1	0	0	0	0	0	0
CCCNC(=O)c1ccccc1NC(=O)c1cccc(-n2cnnn2)c1	0	0	0	0	0	0
CCN(CC)c1ccc(NC(=O)Nc2ccccc2C(F)(F)F)cc1	0	0	-115.8%	0	0	0
